BoNT F protease: BoNT/F light chain protease inhibitors, primary screen, biochemical, flow cytometry, MLPCN library; inhibition, % at 10 µM; Botulinum neurotoxin type F light chain protease (Clostridium botulinum); Multiplex microsphere protease cleavage assay; AID 588497, 2011; 0.22% of 360,000 active; in the data active = inhibition above about 35%, passing the limit was not always enough; inconclusive = no clear call, values can overlap the other calls; note: plate controls were buffer without enzyme for full effect and enzyme alone for no effect
MazEF act: activators of E. coli MazEF toxin-antitoxin RNase, primary screen, biochemical, fluorescence, uHTS | Endoribonuclease toxin MazF (Escherichia coli (strain K12)), P0AE70 | FAM/BHQ RNA-DNA oligo cleavage fluorescence, 5 h | activation, % at 20 µM | 0.32% of 350,000 active | AID 504720, 2011; in the data active = activation above about 50%
Target sequence (P0AE70 whole entry, looked up): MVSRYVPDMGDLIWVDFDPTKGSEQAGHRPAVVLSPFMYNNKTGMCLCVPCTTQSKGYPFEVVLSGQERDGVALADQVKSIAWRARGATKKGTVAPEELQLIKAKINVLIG
BoNT A protease: BoNT/A light chain protease inhibitors, primary screen, biochemical, flow cytometry, MLPCN library; multiplex microsphere protease substrate cleavage; Botulinum neurotoxin type A light chain protease (Clostridium botulinum A str. ATCC 3502); AID 588499, 2011; inhibition, % at 10 µM; 0.17% of 360,000 active; note: plate controls were buffer without enzyme for full effect and enzyme alone for no effect
Anthrax LF prot: Bacillus anthracis LF protease inhibitors, primary screen, biochemical, multiplex microsphere, MLPCN library; 0.12% of 360,000 active; Lethal factor (Bacillus anthracis), P15917; inhibition, % at 10 µM; multiplex microsphere protease cleavage assay; note: plate controls were buffer without enzyme for full effect and enzyme alone for no effect
Autofluor counter: compound fluorescence in toxin protease inhibitor counterscreen. fluorescence intensity (concentration not given with the values). 3.1% of 360,000 active. compound autofluorescence counterscreen, microsphere flow cytometry; active compounds read high; in the data active = fluorescence intensity above about 16000; inconclusive = no clear call, values can overlap the other calls
DUSP3 inh: VHR1 phosphatase inhibitors, primary screen, biochemical, absorbance, uHTS; recombinant VHR phosphatase, pNPP absorbance; inhibition, % at 13.3 µM; Dual specificity protein phosphatase 3 (Homo sapiens), P51452; AID 1654, 2009; 0.52% of 290,000 active; in the data active = inhibition above about 50%
Target sequence (P51452 whole entry, looked up): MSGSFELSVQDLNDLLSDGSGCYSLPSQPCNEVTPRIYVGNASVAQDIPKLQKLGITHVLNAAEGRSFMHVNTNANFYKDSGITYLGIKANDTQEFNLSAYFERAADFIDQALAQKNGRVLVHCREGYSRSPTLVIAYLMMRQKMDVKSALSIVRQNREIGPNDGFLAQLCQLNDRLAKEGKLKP
* = called active by the depositor; ? = inconclusive; . = no result shown. A selection: hits, their analogues and other compounds. The true share with any hit is near 4.1%. Cut-off read from the data, not from the text of the source, unless noted: active = inhibition above about 30%; inconclusive = no clear call, values can overlap the other calls; inactive = below that.

SMILES	BoNT F protease	MazEF act	BoNT A protease	Anthrax LF prot	Autofluor counter	DUSP3 inh
COc1cc(/C=C(/C#N)C(=O)NCCc2c[nH]c3ccccc23)ccc1OCc1ccccc1F	-1.2	27.5	-0.8	0.6	23745*	9.5
CCc1cccc2c(C(=O)CSc3nncn3-c3ccc(OC)cc3)c[nH]c12	3.6	5.0	0.8	1.3	2304	8.5
COC(=O)NC1CC2C=CC1C1C=CC21 (stereo not drawn)	1.4	5.4	0.5	5.6	3793	.
Cc1ccc(NCC(=O)Nc2cccc(S(=O)(=O)N(C)C)c2)c(Cl)c1	-6.9	-1.9	-0.3	-0.6	2464	-4.4
O=C1NC(=O)c2cc(NC(=O)C3CCCO3)ccc21 (stereo not drawn)	-1.2	-3.7	?	-3.9	22178*	30.5
Cc1ccc(N(CCCCN2C(=O)c3ccccc3C2=O)C(=O)c2cccc([N+](=O)[O-])c2)cc1	0.8	-10.1	1.1	-1.3	16296*	17.7
O=C(O)CC(NC(=O)CCC1CCCCC1)c1cc([N+](=O)[O-])ccc1Cl (stereo not drawn)	-9.2	5.9	-1.1	-2.1	3925	-8.7
O=C(NNc1nc(-c2ccccc2)cs1)c1ccccc1	-3.1	11.1	0.5	-10.8	22139*	20.5
COCC(=O)Nc1ccccc1C(=O)Nc1ccc(OC)cc1	2.4	2.5	0.6	-1.5	22328*	21.3
Cc1onc(-c2ccccc2)c1C(=O)N1CCC(C)(C(=O)NS(=O)(=O)C2CC2)C1 (stereo not drawn)	4.6	.	0.2	-1.1	2967	.
COc1cc(/C=C2/N=C(c3ccccc3F)OC2=O)cc(Cl)c1OS(C)(=O)=O	-3.1	-1.2	-1.2	-6.3	20200*	21.9
COc1cc(C(=S)N2CCN(c3ccccc3Cl)CC2)cc(O)c1O	-7.6	-22.0	-1.1	-4.4	3948	6.0
COc1ccc(OC)c(C=NNC(=O)c2ccc(NS(=O)(=O)c3cccs3)cc2)c1	-4.9	-9.3	-0.8	-10.6	3855	.
COc1cccc(-n2c(CCn3nc(C)c([N+](=O)[O-])c3C)n[nH]c2=S)c1	-7.7	-18.0	-1.0	-1.1	2079	0.1
Cc1sc(NC(=O)COc2cccc(-n3cnnn3)c2)c(C#N)c1C	5.0	119.6*	0.6	-1.8	?	3.1
O=C(NCc1ccc(F)cc1)c1cc(S(=O)(=O)N2CCOCC2)ccc1F	7.1	6.5	?	0.0	21187*	14.1
COc1ccc(/C=C\C(=O)O[C@@H]2C(O)C(O[C@@H]3OC(C)[C@H](O[C@@H]4OCC(O[C@H]5O[C@H](CO)[C@@H](O)C(O)C5O)C(O)C4O)C(O)C3O)[C@H](OC(=O)[C@]34CCC(C)(C)C[C@@H]3C3=CCC5[C@@]6(C)CC(O)C(O[C@@H]7OC(CO)C(O)[C@H](O)[C@H]7O)[C@@](C)(C(=O)O)C6CC[C@@]5(C)[C@]3(CO)CC4)O[C@H]2C)cc1 (stereo partly drawn)	-9.1	11.1	-0.1	-4.3	4005	.
CCC(CC)C(=O)Nc1cccc(S(=O)(=O)c2cccc(NC(=O)C(CC)CC)c2)c1	-0.9	4.9	-0.7	-0.7	16846*	-19.9
CN(CC(=O)Nc1ccc(F)cc1)C(=O)c1cccc(NS(=O)(=O)c2ccccc2)c1	-2.6	8.2	-0.1	-1.5	3818	.
CCCNC(=O)Cn1c(=O)/c(=C\c2ccc(-c3ccc([N+](=O)[O-])cc3)o2)s/c1=C\C(=O)C(C)(C)C	15.7	86.4*	13.1	9.1	12168	-9.9
CCOC(=O)c1sc(NC(=O)CSc2nc3c(cc2C#N)CCCCCC3)c(C#N)c1C	-9.1	35.4	?	-0.6	17520*	33.9
O=C(Nc1ccc2c(c1)OCCO2)c1cccc(S(=O)(=O)N2CCOCC2)c1	1.0	1.8	0.6	-1.1	23080*	22.3
COc1ccc(Cn2c(=O)[nH]c3cc(C(=O)NCCCOC(C)C)ccc3c2=O)cc1	0.6	0.7	-0.7	-4.3	?	25.6
Cc1ccc(OCC(=O)NNC(=O)c2cc(C)[nH]n2)cc1	11.1	3.1	0.5	2.1	2028	-0.5
N#CC(c1ccc(N)cc1)C(CC(=O)c1ccccc1)c1ccccc1 (stereo not drawn)	-2.5	4.1	0.1	0.7	3523	.
SMILES	BoNT F protease	MazEF act	BoNT A protease	Anthrax LF prot	Autofluor counter	DUSP3 inh
Cc1ccc(S(=O)(=O)c2nc(NCc3ccc4c(c3)OCO4)sc2Cl)cc1	-0.1	-9.1	2.7	1.0	25130*	9.9
CCC(=O)N1CCC1(C)C(=O)Nc1cccc2cccnc12 (stereo not drawn)	7.0	.	-0.2	-6.4	3494	.
Fc1ccc(-[n+]2nc(Nc3ccccc3)sc2-c2ccc(OCc3ccccc3)cc2)cc1	-14.2	-4.5	0.6	-7.4	4858	12.7
CCCN(CCC)CCCNC(=O)c1cn(-c2ccc(OC)cc2)c(=O)c2ccccc12	14.7	5.4	-0.8	-12.0	3797	52.6*
CC(=O)CSc1nc(C(F)(F)F)cc(=O)n1-c1ccccc1	-2.7	-0.9	-0.9	-1.6	20676*	-0.1
COc1cc(CN(C)CCc2ccccc2)ccc1OCc1ccccc1	24.5	-0.6	5.1	-0.4	8500	14.0
Cn1c2c(c3ccccc31)CCSC2=O	1.2	4.6	0.1	-5.3	22095*	25.6
O=C(Nc1ccc(Cl)cc1)Nc1ccccc1C(=O)O	-6.2	5.6	-0.6	4.5	3621	56.9*
O=C(CCNC(=O)c1ccc(Br)cc1)NCc1cccnc1	?	2.1	-6.8	-3.8	?	.
Cc1sc(NC(=O)C2CCCCC2C(=O)O)c(C(N)=O)c1C (stereo not drawn)	-1.0	-21.7	0.9	-0.9	23098*	27.7
Cc1cccc(OCCNS(=O)(=O)c2ccc(Cl)cc2)c1	-3.5	4.8	-0.1	-5.8	3574	.
O=C(c1ccco1)N(Cc1ccco1)Cc1cc2ccccc2[nH]c1=O	4.7	9.0	0.0	-1.0	5847	-8.1
CN(C)c1oc(-c2ccccc2)nc1C#N	1.1	1.9	0.0	-4.4	22791*	-1.0
Cc1cc(C)n(CC(O)COc2cccc(OCC(O)Cn3nc(C)cc3C)c2)n1 (stereo not drawn)	9.4	7.5	1.5	2.5	4220	-30.5
CC1(C(=O)Nc2ccc(Cl)c(C(F)(F)F)c2)Cc2c(-c3ccc(C(N)=O)cc3)ccnc2O1 (stereo not drawn)	5.3	.	0.2	0.0	3747	.
O=c1c2ccccc2c(C=NCc2ccccn2)c(O)n1-c1ccccc1	-10.4	162.2*	-0.1	0.0	2639	8.1
Cc1cccc(OCC(=O)NCCN2CCOCC2)c1	-5.3	-7.3	-2.5	-1.9	20366*	-17.6
CC1(C)Cc2ccccc2-c2nnc(-c3ccccn3)n21	-1.5	0.5	-0.5	-4.9	20079*	9.5
CCOC(=O)c1c(C)c(C(=O)NCCN2CCOCC2)c(C)n1CC	-7.0	-2.0	-4.9	-3.8	17127*	15.2
C[C@@H]1CN([C@@H](C)CO)C(=O)CCCn2nncc2CO[C@@H]1CN(C)S(=O)(=O)c1ccc2ccccc2c1	-5.7	3.2	0.1	-2.2	3813	.
COc1ccc(NC(=S)Nc2cccc3cnccc23)cc1	-14.9	70.0*	-0.6	-2.7	2376	8.1
Cc1ccc(C(=O)NCCN2CCCC2)cc1	-11.2	-1.4	-0.1	-2.4	3009	0.0
